Test results as given in PubChem BioAssay (Tox21).
Values joined by “and” are separate entries in the source; they are usually repeats but may differ in a detail not shown here. Equal entries are not always repeated. Records with an inconclusive call do not appear. A structure can be active in one record and inactive in another. Active and inactive are the calls of the source. Calls come from the whole dose curve; as a rule, active = well fitted cell-killing curve with a large enough effect in the repeat runs; inconclusive = weak or mixed curves; inactive = no such curve, though single readings can be large or run the other way.

Assay: qHTS assay to identify small molecule antagonists of the androgen receptor (AR) signaling pathway - cell viability counter screen (AID 743033; note: nearly all actives have a fitted effect of over 45% in size)
Conditions: AR-bla HEK293 viability, CellTiter-Glo luminescence, 16 h; series mostly up to 58.5 µM; activity change, negative = cytotoxicity: at the top concentration
Description: National Center for Advancing Translational Sciences [NCATS]
NIH Chemical Genomics Center [NCGC]
U.S. Environmental Protection Agency [EPA]
National Institutes of Environmental Health Sciences [NIEHS]
National Toxicology Program [NTP]
U.S. Food and Drug Administration [FDA]
Androgen receptor (AR), a nuclear hormone receptor, plays a critical role in AR-dependent prostate cancer and other androgen related diseases. Endocrine disrupting chemicals (EDCs) and their interactions with steroid hormone receptors like AR may cause disruption of normal endocrine function as well as interfere with metabolic homeostasis, reproduction, developmental and behavioral functions. To identify the compounds that inhibit AR signaling, GeneBLAzer AR-UAS-bla-GripTite cell line (Invitrogen, Carlsbad, CA, USA) containing a beta-lactamase reporter gene under control of an Upstream Activator Sequence (UAS) stably integrated into HEK293 cells was used to screen the Tox21 10K compound library. The cytotoxicity of the Tox21 compound library against the AR-bla cell line was tested in parallel by measuring the cell viability using CellTiter-Glo assay in the same wells.
Tox21 Assay Protocol Summary:
AR-bla cells were dispensed at 2,000 cells/5 uL of assay medium per well into black wall/clear-bottom 1536-well plates using a Multidrop Combi (ThermoFisher Scientific, Waltham, MA) dispenser. After the assay plates were incubated at a 37C and 5% CO2 for 4 hr, 23 nL of compounds dissolved in DMSO, positive controls or DMSO only was transferred to the assay plate by a Pintool station (Kalypsys, San Diego, CA), followed by addition of 1 uL of agonist (R1881) in culture medium using a Bioraptr Flying Reagent Dispenser (FRD) workstation (Beckman Coulter, Indianapolis, IN, USA). The plates were incubated at a 37C and 5% CO2 for 16 h. After 1 uL of LiveBLAzerTM B/G FRET substrate was added using a Bioraptr FRD, the plates were incubated at room temperature for 2 h and fluorescence intensity was measured by an Envision plate reader (PerkinElmer, Shelton, CT). For cell viability readout that measures cytotoxicity, 4 ul/well of CellTiter-Glo reagent was added into the assay plates using a Bioraptr FRD. After 30 min incubation at room temperature, the luminescence intensity in the plates was measured using a ViewLux (PerkinElmer) plate reader.
% is set by controls: 0 for no effect and ±100 for the full control effect; potency is the fitted concentration of half-maximal effect.

Row | SMILES | activity change, negative = cytotoxicity | Potency
1 | OCC(Br)CBr (stereo not given) | 7.78% [at 78.9 µM] (inactive) | –
2 | CCc1cccc(C)c1N(C(=O)CCl)[C@@H](C)COC | -18.8% (inactive) | –
3 | CCN(CC)CCc1c[nH]c2ccccc12 | 1.12% [at 78.9 µM] (inactive) | –
4 | CC1CN1 (stereo not given) | 4.11% (inactive) | –
5 | c1ccc2c(c1)cc1ccc3cccc4ccc2c1c34 | -0.017% [at 78.9 µM] (inactive) | –
6 | c1ccc2nc(N3CCNCC3)ccc2c1 | 2.16% (inactive) | –
7 | ClCBr | 5.47% [at 78.9 µM] (inactive) | –
8 | CC1=C2C[C@H]3[C@@H](CC=C4C[C@@H](O)CC[C@@]43C)[C@@H]2CC[C@]12O[C@@H]1C[C@H](C)CN[C@H]1[C@H]2C | -0.754% (inactive) | –
9 | CN | -1.74% [at 78.9 µM] (inactive) | –
10 | CCOP(=O)(Sc1ccccc1)Sc1ccccc1 | -10.3% (inactive) | –
11 | CC(C)NCC(O)c1ccccc1Cl (stereo not given) | 9.48% (inactive) | –
12 | COCCC#N | -0.761% (inactive) | –
13 | CCCCCCCCCCCCCCn1cc[n+](C)c1 | – | 6.93 µM (active) and 24.3 µM (active) and inactive
14 | CC(=O)[O-].CC(=O)[O-].O.O.[Zn+2] | -4.76% (inactive) | –
15 | CC1CCCC1 | -1.45% (inactive) | –
16 | CNC(=O)/C=C(\C)OP(=O)(OC)OC | 2.32% (inactive) | –
17 | ClC1=C(Cl)[C@]2(Cl)[C@H]3[C@H]([C@@H]4C=C[C@H]3C4)[C@@]1(Cl)C2(Cl)Cl | – | inactive
18 | CC(=O)[O][Sn]([c]1ccccc1)([c]1ccccc1)[c]1ccccc1 | – | 245 nM (active)
19 | N#Cc1ccc(N(CC(N)=O)CC(F)(F)F)cc1C(F)(F)F | 6.5% (inactive) | –
20 | CC(Cl)CCl (stereo not given) | 1.66% (inactive) | –

Row | SMILES | activity change, negative = cytotoxicity | Potency
21 | Oc1cccc(Cl)c1Cl | 0.843% [at 78.9 µM] (inactive) | –
22 | CCCC[N+]1(C)CCCC1 (tested in a mixture with another compound) | -0.891% [at 78.9 µM] (inactive) | –
23 | CSC(C)(C)/C=N/O | 4.47% (inactive) | –
24 | CC(C)C(Nc1ccc(C(F)(F)F)cc1Cl)C(=O)OC(C#N)c1cccc(Oc2ccccc2)c1 (stereo not given) | 0.209% [at 78.9 µM] (inactive) | –
25 | Nc1ccccc1-c1ccccc1 | 5.95% (inactive) | –
26 | CSSC | 4.57% [at 78.9 µM] (inactive) | –
27 | CCOC(=O)Cc1ccccc1 | -0.167% (inactive) | –
28 | CNN | 0.0303% [at 78.9 µM] (inactive) | –
29 | O=C(O)CCCCCCNC1c2ccccc2CCc2ccccc21 | 3.13% (inactive) | –
30 | O=C1C2(Cl)C3(Cl)C4(Cl)C(Cl)(Cl)C5(Cl)C3(Cl)C1(Cl)C5(Cl)C24Cl (stereo not given) | – | 38.3 µM (active) and 46.9 µM (active)
31 | Clc1c(Cl)c(Cl)c(Cl)c(Cl)c1Cl | 3.9% [at 7.04 µM] (inactive) | –
32 | O=[N+]([O-])c1cc(C(F)(F)F)c(Cl)c([N+](=O)[O-])c1Nc1ncc(C(F)(F)F)cc1Cl | – | 275 nM (active)
33 | CC(=O)C(Cl)C(=O)N(C)C (stereo not given) | -19.4% (inactive) | –
34 | CC(C)C(Br)C(=O)NC(N)=O (stereo not given) | 6.87% (inactive) | –
35 | CN1CCc2cc(Cl)c(O)cc2[C@H]2c3ccccc3CC[C@@H]21 | -2.65% (inactive) | –
36 | O=C1C(Cl)=C(Cl)C(=O)C(Cl)=C1Cl | – | 17.3 µM (active) and 21.9 µM (active)
37 | COP(=S)(NC(C)C)Oc1ccc(C)cc1[N+](=O)[O-] (stereo not given) | -27.5% (inactive) | –
38 | CCCCON=O | 2.45% [at 78.9 µM] (inactive) | –
39 | CN(C)C(=S)SSC(=S)N(C)C | – | 535 nM (active) and 85.9 nM (active) and 34.7 nM (active)
40 | CN1[C@@H]2CC[C@H]1CC(O)C2 (stereo not given in full) | -1.41% [at 78.9 µM] (inactive) | –
